Assay results as given in PubChem BioAssay (NCI).
About 83,000 compounds went through this panel and 20% of them were active in at least one assay; those are over-represented in the sample as a whole.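 Note: values are percent growth. 100 is the growth of untreated cells, values between 100 and 0 indicate rising inhibition; between -100 and 0 indicates cell death.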 Values without a mark were called inactive. The source made the active and inactive calls. Rule for the calls: active = growth percent below 10; inactive = the rest.

What was measured:
Test in all cases: NCI-60 one-dose screen, 48 h (100 = growth as untreated, 0 = no growth, -100 = all killed)
Settings in all cases: 10 µM unless noted
HCT-15 colon = system: HCT-15 colon
HT29 colon = system: HT29 colon
SNB-75 CNS = system: SNB-75 CNS
U251 CNS = system: U251 CNS
PC-3 prostate = system: PC-3 prostate
SK-MEL-5 melanoma = system: SK-MEL-5 melanoma
UACC-62 melanoma = system: UACC-62 melanoma
LOX IMVI melanoma = system: LOX IMVI melanoma
SK-MEL-28 melanoma = system: SK-MEL-28 melanoma
SK-MEL-2 melanoma = system: SK-MEL-2 melanoma
EKVX NSCLC = system: EKVX NSCLC
SN12C renal = system: SN12C renal
UO-31 renal = system: UO-31 renal
TK-10 renal = system: TK-10 renal
ACHN renal = system: ACHN renal
CAKI-1 renal = system: CAKI-1 renal
A498 renal = system: A498 renal
CCRF-CEM leukemia = system: CCRF-CEM leukemia
MOLT-4 leukemia = system: MOLT-4 leukemia

Compound	growth (HCT-15 colon)	growth (HT29 colon)	growth (SNB-75 CNS)	growth (U251 CNS)	growth (PC-3 prostate)	growth (SK-MEL-5 melanoma)	growth (UACC-62 melanoma)	growth (LOX IMVI melanoma)	growth (SK-MEL-28 melanoma)	growth (SK-MEL-2 melanoma)	growth (EKVX NSCLC)	growth (SN12C renal)	growth (UO-31 renal)	growth (TK-10 renal)	growth (ACHN renal)	growth (CAKI-1 renal)	growth (A498 renal) [%]	growth (CCRF-CEM leukemia)	growth (MOLT-4 leukemia)
O=C(O)c1cccc2c1-c1ccccc1C2=O	95.7%	103%	86.8%	95.7%	94%	102%	90.1%	97.5%	109%	98.4%	90.3%	84.2%	94.3%	91.1%	94.4%	65.1%	96.1	84.2%	99.4%
O=c1c(/C=C/c2ccco2)nnc(SCCN2CCOCC2)n1/N=C/c1ccc([N+](=O)[O-])cc1	99%	106%	99.9%	104%	96.5%	91.1%	96.2%	106%	104%	106%	81.6%	102%	71.3%	154%	99.7%	106%	103	-20.4% (active)	81.2%
CNc1cc2nc3cc(NC)c(C)cc3cc2cc1C	11.1%	10%	16.5%	9.07% (active)	18.2%	35.7%	45.7%	6.5% (active)	46%	48.5%	-0.852% (active)	14.2%	34.5%	24.5%	20.6%	7.63% (active)	16.5	40.9%	1.13% (active)
Nc1cccc(NC(=O)C(=O)Nc2cccc(N)c2)c1	94.5%	115%	94%	95.8%	99.8%	117%	90.6%	90%	103%	97.6%	94%	88.6%	84.4%	122%	85.8%	78.1%	89.6	97.9%	98.1%
Cc1ccc(N)cc1F	91.7%	110%	101%	95.8%	108%	104%	96%	87.8%	117%	97.1%	98%	96%	92.6%	123%	99.8%	74.5%		102%	92.3%
CCN(CC)Cc1cc(Nc2c3ccccc3nc3cc(Cl)ccc23)ccc1O	-28.6% (active)	-38.3% (active)	-100% (active)	-51.6% (active)	-41.5% (active)	-100% (active)	-97.2% (active)	-86.5% (active)	-79.3% (active)	-74.2% (active)	-55.1% (active)	-36.9% (active)	-72.9% (active)	-65.6% (active)	-97.3% (active)	-75% (active)		-11.9% (active)	-28.9% (active)
Cc1cc2cc3cc(C)c(N(C)C)cc3[n+](C)c2cc1N(C)C	65.6%	16.6%	35.4%	12.3%	4.2% (active)	42.1%	56%	25.9%	39.6%	-22% (active)	52%	10.7%	62.1%	-17.4% (active)	43.8%	47.2%	56.9	13%	33.9%
CC(C)n1cc2c(N)ncnc2n1	106%	101%	81.6%	106%	106%	108%	92.9%	108%	152%	89.5%	88.1%	98.2%	90%	96.6%	105%	79.4%	126	109%	98.2%
COC1/C=C\OC2(C)Oc3c(C)c(O)c4c(O)c(c(CN(C)CCO)c(O)c4c3C2=O)NC(=O)/C(C)=C\C=C/C(C)C(O)C(C)C(O)C(C)C(OC(C)=O)C1C (configuration not stated)	104%	140%	83.2%	109%	97.2%	108%	97.6%	94.9%	124%	105%	95.1%	105%	80.3%	114%	103%	68.5%		98.3%	112%
Cc1ccc2c(c1)O/C(=C\c1cccc(OCC(=O)c3ccccc3)c1)C2=O	69.8%	118%	93.4%	96.5%	358%	87.3%	66.1%	101%	110%	70%	95.5%	107%	78.4%	133%	103%	85.1%	106	129%	-34.3% (active)
Oc1ccccc1N=Cc1c(O)ccc2ccccc12	77.8%	82.9%	69.8%	83.3%	61.3%	77.3%	63.8%	61.7%	113%	62.4%	63.2%	65.3%	57%	119%	59.3%	47.6%	64.8	32.5%	37.1%
O=C1/C(=C\c2cn(C(=O)c3ccc(Cl)cc3)c3ccccc23)c2ccccc2N1c1c(Cl)cccc1Cl	66.3%	103%	82.3%	88.4%	71.9%	107%	95.4%	97.7%	113%	103%	97.8%	89.5%	77%	119%	97.6%	86.4%	103	111%	89.6%
Cc1cc(=O)oc2cc(Oc3nc(-c4ccc(Cl)cc4)cn4c(-c5ccc(Cl)cc5)cnc34)ccc12	63.8%	47.7%	91.6%	88.1%	87.9%	84.4%	99.3%	84.4%	38.3%	106%	106%	100%	85.5%	104%	97.7%	90.2%	105	80.6%	74.5%
OC(c1cc(-c2ccccc2)nc2ccc(Cl)cc12)C1CCCCN1 (configuration not stated)	-12.3% (active)	-3.87% (active)	61.9%	21.5%	49.4%	-5.63% (active)	-31.2% (active)	-83.2% (active)	-76.9% (active)	89.2%	63%	66.3%	20.5%	71.3%	22.1%	34.3%	64.6	64.6%	27.5%
COc1cccc(/C=C\C(=O)c2ccccc2)c1	66.3%	73.4%	78.9%	35.1%	63.5%	90.8%	70.7%	30.3%	103%	105%	90.7%	70.1%	60.2%	102%	75%	66.6%	93.8	25.2%	28.8%
